For 59 molecules, inhibition results are on record in PubChem BioAssay AID2280 (The Scripps Research Institute Molecular Screening Center, 2010).

Structures are written as SMILES. Screen size: about 320,000 compounds; about 1,400 (0.44%) were called active. The entries come from a sample that favours actives as a whole. Values without a mark were called inactive.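 Rule for the calls: active = percent inhibition above a per-plate cutoff, the plate mean of test compounds plus 3 SD (cut at about 30% in these data); inactive = the rest.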

In the test the target is Female germline-specific tumor suppressor gld-1 (Caenorhabditis elegans) (UniProt Q17339). The test is described as follows: small molecules blocking C. elegans GLD-1 RNA recognition – biochemical, fluorescence polarization, primary screen (AID 2280).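 Note: 0% = DMSO wells with GLD-1 and probe and 100% = wells lacking GLD-1.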 As to conditions: purified GLD-1 + fluorescein TGE RNA, at 5.96 µM, active compounds read high. In general terms: Fluorescence polarisation rises when a labelled molecule tumbles more slowly, as on binding a larger partner.
Sequence of Female germline-specific tumor suppressor gld-1 (Caenorhabditis elegans) (Q17339 whole entry, looked up): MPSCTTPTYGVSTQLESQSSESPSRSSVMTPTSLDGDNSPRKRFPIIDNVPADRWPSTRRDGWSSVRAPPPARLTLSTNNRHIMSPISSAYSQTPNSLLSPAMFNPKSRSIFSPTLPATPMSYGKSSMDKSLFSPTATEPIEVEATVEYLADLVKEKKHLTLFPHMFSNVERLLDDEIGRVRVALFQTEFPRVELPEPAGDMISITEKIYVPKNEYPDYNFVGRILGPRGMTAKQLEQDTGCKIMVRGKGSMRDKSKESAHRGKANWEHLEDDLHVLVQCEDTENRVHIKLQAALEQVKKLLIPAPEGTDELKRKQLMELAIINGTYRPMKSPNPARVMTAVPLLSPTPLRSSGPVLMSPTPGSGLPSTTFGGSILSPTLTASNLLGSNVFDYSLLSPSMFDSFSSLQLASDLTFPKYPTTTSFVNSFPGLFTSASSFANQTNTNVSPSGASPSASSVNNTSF
Consider `COc1cc(S(=O)(=O)N2CCN(C(=O)C3CC3)CC2)ccc1NC(C)=O`, for which the inhibition is 3.97%. Under `Cc1ccc(CNC(=O)c2cccc3c2C(=O)c2ccc(N4CCC(C)CC4)cc2S3(=O)=O)cc1` stands 124% (active); under `CC1CCN(C(=O)Cn2nnnc2CN2CCOCC2)CC1`, 0.79%; under `COc1ccc(C(=O)NCCNc2ccc([N+](=O)[O-])cn2)cc1`, 9.44%. In the case of `CN(c1ccccc1)S(=O)(=O)c1ccc2[nH]c(=O)[nH]c2c1` it was -0.63%. With `Cc1ccc(NC(=O)c2ccc(Cl)nc2)cc1S(=O)(=O)N1CCOCC1`, the inhibition is -0.28%. For `CC1=C(C(=O)OCc2ccccc2)C(c2ccco2)n2ncnc2N1` (centres undefined), the inhibition was 0.86%. In the case of `CCOC(=O)c1nc(Nc2ccc(C(=O)OC)cc2)c2ccccc2n1`, the inhibition is -1.24%.

Regarding `O=C(C1=C(O)C(=O)N(c2ncccn2)C1c1cccs1)c1ccco1` (centres undefined), the inhibition is 110% (active). Under `C=CCN1C=C2C(=O)C(C)(OC(=O)CCc3ccccc3)C(=O)C=C2C=C1c1ccc(C#N)cc1` (centres undefined) stands 18.7%; under `Oc1[nH]c2ccc(Br)cc2c1N=Nc1nn[nH]n1`, 9.48%; under `COC(=O)CCCC1=CC2=CC(=O)C(C)(OC(=O)c3cccs3)C(=O)C2=CN1CC(C)C` (centres undefined), 5.88%.

On to `Cc1cccc(N2C(=O)SC(SC(=Nc3ccccc3)Nc3ccccc3)C2=O)c1` (centres undefined), for which the inhibition was 10.3%. Under `CC(NC(=O)c1ccco1)c1ccc2c(c1)OCO2` (centres undefined) stands -0.47%. In the case of `Cc1ccccc1Nc1nc(N)nc(CN2CCN(c3ccccn3)CC2)n1` it was 2.81%. For `Cc1ccc(C(=O)NCC(=O)OCC(=O)Nc2cccc(S(=O)(=O)N3CCCC3)c2)cc1C`, the inhibition was 7.23%. In the case of `Cc1nn(C)cc1C(=O)c1ccccc1` it was 1.39%; in that of `O=S(=O)([N-]c1nc2ccccc2nc1-[n+]1ccc(Cc2ccccc2)cc1)c1ccc(Br)s1`, 94.1% (active). Under `CN(Cc1ccc(F)cc1)C(=O)CN1C(=O)c2ccccc2S1(=O)=O` stands -0.45%; under `O=C(OCCOCn1cc(Br)c(=O)[nH]c1=O)c1ccccc1`, 5.67%. Consider `CCOc1ccc(C2=CC(c3ccccc3)n3ncnc3N2)cc1` (centres undefined), for which the inhibition is 11.7%.

In the case of `CCCN1CC=C2C(C#N)=C(N)C(C#N)(C#N)C(c3cc(OC)ccc3OC)C2C1` (centres undefined), the inhibition was 49% (active). In the case of `COc1ccc(OCCCn2cccc2/C=C2/C(=N)N3OC(C)=CC3=NC2=O)cc1` it was 3.29%; in that of `CSc1ccccc1NC(=O)C(C)N1C(=O)c2ccccc2S1(=O)=O` (centres undefined), -0.85%. For the molecule `COC(=O)C1=CN(Cc2ccc(OC)cc2)C=C(C(=O)OC)C1c1ccc(O)c(OC)c1`, the inhibition is 4.18%. Under `Cc1ccc(NC(=O)C(=O)NCc2ccc(/C=N/NC(=O)c3c(C)nc4cc(C)ccn34)o2)cc1` stands 1.79%. In the case of `Cc1ccc(C)c(S(=O)(=O)N2CCN(C(=O)Nc3ccccc3)CC2)c1` it was 34.2% (active); in that of `O=C(COC(=O)[C@H](Cc1ccccc1)NC(=O)c1cccs1)Nc1cc(F)ccc1F`, 8.92%; in that of `COC(=O)CCCC1=CC2=C(c3ccccc3)C(=O)C(C)(OC(=O)C3CCCC3)C(=O)C2=CN1c1ccc(OC)cc1` (centres undefined), 7.24%.

With `CCOC(=O)c1cc2n(c1N)-c1ccccc1C2=O`, the inhibition was 117% (active). Under `O=c1cc(CO)oc(C(Nc2cccc([N+](=O)[O-])c2)c2ccccn2)c1O` (centres undefined) stands 25.3%; under `O=S(=O)(c1ccc(-c2ccno2)s1)N1CCCCC1`, 0.96%.

On to `CCCCCCn1c(CN2CCCC(C)C2)nc2c1c(=O)n(C)c(=O)n2C` (centres undefined), for which the inhibition was 9.13%. As for `CCOC(=O)N1CCN(Cc2nnc(-c3ccccc3Cl)o2)CC1`, the inhibition is -10.5%.

Turning to `O=C1c2cccc(OCC(=O)N3N=C(c4cccs4)CC3c3ccc(F)cc3)c2CCN1Cc1ccccc1` (centres undefined), the inhibition is -0.98%. Under `Cc1cnc(CN(C)C(=O)CC2C(=O)NCCN2Cc2cccc(F)c2F)[nH]1` (centres undefined) stands 9.56%. Under `CCCCC1=CC2=CC(=O)C(C)(OC(=O)CC)C(=O)C2=CN1CCCOC(C)C` (centres undefined) stands 22.9%.

Take `CCOCC(=O)NCc1ccc2c(c1)cc(C)n2C`: the inhibition was 25.6%.

For `CCOc1cc(/C=C2/N=C(c3ccc(C(C)(C)C)cc3)OC2=O)cc(Cl)c1OS(C)(=O)=O`, the inhibition was 4.12%. In the case of `O=C(Nc1cccc(F)c1)[C@@H]1CCCN1` it was 4.36%; in that of `COc1cc(NC(=O)COC(=O)c2ccc([N+](=O)[O-])s2)cc(OC)c1OC`, 4.4%; in that of `Cc1ccc(S(=O)(=O)C(C#N)c2nc3ccccc3nc2N2CCCC2)cc1C` (centres undefined), 54.9% (active). As for `CCN(C[C@H]1N[C@@](CC)(C(=O)OC)[C@H]2C(=O)N(Cc3ccccc3)C(=O)[C@@H]12)S(=O)(=O)c1ccc(C(F)(F)F)cc1`, the inhibition is 7.64%. Turning to `O=c1[nH]c(=O)c2nc3ccccc3nc2[nH]1`, the inhibition is 48.7% (active). In the case of `COC(=O)c1ccc(SCc2ccccc2)nc1` it was -5.64%. Regarding `CNC(=S)NNC(=O)c1cccn(Cc2ccccc2)c1=O`, the inhibition is 3.04%. With `COc1ccc(OCCCC(=O)Nc2cccc(S(=O)(=O)N3CCCCCC3)c2)cc1`, the inhibition was 6.95%. Under `COc1ccccc1CNC(=O)c1ccc(Cl)c(S(=O)(=O)N2CCCC2)c1` stands 0.54%; under `CC1(C)CCc2nc(SCc3ccccc3)c(C#N)cc2C1`, 6.74%.

For the molecule `CN(CCOc1ccccc1)C(=O)c1cc(-c2ccco2)nc2ccccc12`, the inhibition was 44.1% (active). Under `Cc1cccc(-n2ncc3c(=O)[nH]c(SCC(=O)Nc4cc(C)on4)nc32)c1` stands 2.41%; under `COc1ccccc1-n1c(SCC(=O)Nc2cccc(C(=O)O)c2)nnc1-c1ccccc1O`, 6.18%; under `Cc1cc(N2CCN(S(=O)(=O)c3ccc(C)c(C)c3)CC2)c2ccccc2n1`, 1.62%. Under `O=C(OCC1OC(Oc2ccc(O)cc2)C(O)C(O)C1O)c1ccccc1` (centres undefined) stands 2.13%. In the case of `CC(=O)c1c(C)[nH]c(C(=O)CN2C(=O)NC(C)(C)C2=O)c1C` it was 1.35%; in that of `COc1ccc(Nc2nc(-c3cccnc3)nc3ccccc23)cn1`, 100% (active); in that of `C=CCSc1nc2c(c(=O)[nH]c(=O)n2C)n1Cc1ccccc1`, -0.99%. For `C=CCSc1nnc(N2C(=O)C(O)=C(C(=O)c3ccco3)C2c2ccc(F)cc2)s1` (centres undefined), the inhibition is 44.5% (active). Under `CS(=O)(=O)N1CCN(C(=O)CSc2ccccc2)CC1` stands 2.68%.

One may read the inhibition as the change of the read-out against control, counted positive when it falls.
